Source: PubChem BioAssay AID1159580 (chemical genetic matrix, 2015)
Where “and” joins values, the source holds several entries; their conditions need not be identical. Identical values can stand only once. In all, about 5,500 compounds went through this assay and about 2,000 (36%) were called active. Inconclusive results (about 18%) are left out. Rule as the data show it: active = normalized growth mostly below about 0.91 (no sharp cut-off); inconclusive = no clear call, values can overlap the other calls; inactive = mostly above about 0.92. The list shows a part of the results.

Assay: chemical genetic growth profiling, strain panel (AID 1159580);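 also: tested at 20 µM; growth read once vehicle control cultures reached saturation at 30 °C; 1 = growth at the plate median or of vehicle wells; lower values mean less growth of the strain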
Conditions: growth OD

Measured: normalized growth

CC(=O)OCC(COC(C)=O)OC(C)=O
inactive: S. cerevisiae deletion strains, locus YAL013W, strain DEP1, stronger effect = lower value 1.01 | S. cerevisiae deletion strains, locus YBR021W, strain FUR4, stronger effect = lower value 1.02 | S. cerevisiae deletion strains, locus YBR229C, strain ROT2, stronger effect = lower value 1 | S. cerevisiae deletion strains, locus YCL029C, strain bik1, stronger effect = lower value 1.03 | S. cerevisiae deletion strains, locus YDL035C, strain GPR1, stronger effect = lower value 1.02 | S. cerevisiae deletion strains, locus YDL074C, strain BRE1, stronger effect = lower value 1.02 | S. cerevisiae deletion strains, locus YDL101C, strain DUN1, stronger effect = lower value 1.02 | S. cerevisiae deletion strains, locus YDL134C, strain PPH21, stronger effect = lower value 1.01 | S. cerevisiae deletion strains, locus YDL185W, strain tfp1, stronger effect = lower value 1.01 | S. cerevisiae deletion strains, locus YDL192W, strain arf1, stronger effect = lower value 1.02 | S. cerevisiae deletion strains, locus YDR101C, strain arx1, stronger effect = lower value 1 | S. cerevisiae deletion strains, locus YDR150W, strain NUM1, stronger effect = lower value 1.01 | S. cerevisiae deletion strains, locus YDR162C, strain NBP2, stronger effect = lower value 1.01 | S. cerevisiae deletion strains, locus YDR318W, strain mcm21, stronger effect = lower value 1.01 | S. cerevisiae deletion strains, locus YDR388W, stronger effect = lower value 1.01 | S. cerevisiae deletion strains, locus YDR502C, strain sam2, stronger effect = lower value 1 | S. cerevisiae deletion strains, locus YEL061C, strain CIN8, stronger effect = lower value 1.01 | S. cerevisiae deletion strains, locus YER110C, stronger effect = lower value 1.01 | S. cerevisiae deletion strains, locus YER155C, strain BEM2, stronger effect = lower value 0.999 | S. cerevisiae deletion strains, locus YER167W, strain BCK2, stronger effect = lower value 1.01 | S. cerevisiae deletion strains, locus YGL078C, strain dbp3, stronger effect = lower value 1.01 | S. cerevisiae deletion strains, locus YGL086W, strain mad1, stronger effect = lower value 1 | S. cerevisiae deletion strains, locus YGL248W, strain PDE1, stronger effect = lower value 1.01 | S. cerevisiae deletion strains, locus YGR078C, strain PAC10, stronger effect = lower value 1.02 | S. cerevisiae deletion strains, locus YGR135W, strain pre9, stronger effect = lower value 1.01 | S. cerevisiae deletion strains, locus YGR229C, strain SMI1, stronger effect = lower value 1.02 | S. cerevisiae deletion strains, locus YGR252W, strain gcn5, stronger effect = lower value 0.969 | S. cerevisiae deletion strains, locus YHR030C, strain SLT2, stronger effect = lower value 1.01 and 0.958 | S. cerevisiae deletion strains, locus YHR079C, strain IRE1 (second series), stronger effect = lower value 1.01 | S. cerevisiae deletion strains, locus YHR079C, strain IRE1, stronger effect = lower value 0.989 | S. cerevisiae deletion strains, locus YHR094C, strain hxt1, stronger effect = lower value 1.01 | S. cerevisiae deletion strains, locus YHR129C, strain ARP1, stronger effect = lower value 1.01 | S. cerevisiae deletion strains, locus YHR200W, strain rpn10, stronger effect = lower value 1.01 | S. cerevisiae deletion strains, locus YIL066C, strain RNR3, stronger effect = lower value 1.03 | S. cerevisiae deletion strains, locus YIL073C, strain SPO22, stronger effect = lower value 1.02 | S. cerevisiae deletion strains, locus YIL125W, strain kgd1, stronger effect = lower value 1 | S. cerevisiae deletion strains, locus YIR030C, strain dcg1, stronger effect = lower value 1.01 | S. cerevisiae deletion strains, locus YJL095W, strain BCK1, stronger effect = lower value 1.02 and 0.962 | S. cerevisiae deletion strains, locus YJL134W, strain LCB3, stronger effect = lower value 1.01 | S. cerevisiae deletion strains, locus YJL168C, strain set2, stronger effect = lower value 1.01 | S. cerevisiae deletion strains, locus YJL187C, strain SWE1 (second series), stronger effect = lower value 1.03 | S. cerevisiae deletion strains, locus YJR043C, strain POL32, stronger effect = lower value 1.02 | S. cerevisiae deletion strains, locus YJR066W, strain TOR1, stronger effect = lower value 0.936 | S. cerevisiae deletion strains, locus YJR075W, strain HOC1, stronger effect = lower value 1.03 | S. cerevisiae deletion strains, locus YKL009W, strain mrt4, stronger effect = lower value 1.02 | S. cerevisiae deletion strains, locus YKL068W, stronger effect = lower value 1 | S. cerevisiae deletion strains, locus YKL085W, strain MDH1 (second series), stronger effect = lower value 1.01 | S. cerevisiae deletion strains, locus YKL085W, strain MDH1, stronger effect = lower value 1.01 | S. cerevisiae deletion strains, locus YKL190W, strain CNB1, stronger effect = lower value 1.01 | S. cerevisiae deletion strains, locus YKR001C, strain vps1, stronger effect = lower value 1.02 | S. cerevisiae deletion strains, locus YLR039C, strain RIC1, stronger effect = lower value 0.991 | S. cerevisiae deletion strains, locus YLR058C, strain SHM2, stronger effect = lower value 1.01 | S. cerevisiae deletion strains, locus YLR102C, strain apc9, stronger effect = lower value 0.997 | S. cerevisiae deletion strains, locus YLR113W, strain HOG1, stronger effect = lower value 1 | S. cerevisiae deletion strains, locus YLR262C, strain YPT6, stronger effect = lower value 1.03 | S. cerevisiae deletion strains, locus YLR268W, strain sec22, stronger effect = lower value 1.03 | S. cerevisiae deletion strains, locus YLR330W, strain CHS5, stronger effect = lower value 1.02 | S. cerevisiae deletion strains, locus YLR342W, strain FKS1 (second series), stronger effect = lower value 1.01 | S. cerevisiae deletion strains, locus YLR371W, strain rom2, stronger effect = lower value 1.01 | S. cerevisiae deletion strains, locus YLR418C, strain cdc73, stronger effect = lower value 1.02 | S. cerevisiae deletion strains, locus YML016C, strain PPZ1, stronger effect = lower value 1.01 | S. cerevisiae deletion strains, locus YML032C, strain rad52, stronger effect = lower value 1.03 | S. cerevisiae deletion strains, locus YML124C, strain tub3, stronger effect = lower value 1 | S. cerevisiae deletion strains, locus YMR078C, strain ctf18, stronger effect = lower value 1.01 | S. cerevisiae deletion strains, locus YMR223W, strain ubp8, stronger effect = lower value 1 | S. cerevisiae deletion strains, locus YMR263W, strain SAP30, stronger effect = lower value 1.02 | S. cerevisiae deletion strains, locus YMR307W, strain GAS1, stronger effect = lower value 0.998 | S. cerevisiae deletion strains, locus YNL067W, strain RPL9B, stronger effect = lower value 1.03 | S. cerevisiae deletion strains, locus YNL128W, strain TEP1, stronger effect = lower value 1.02 | S. cerevisiae deletion strains, locus YNL153C, strain GIM3, stronger effect = lower value 1.02 | S. cerevisiae deletion strains, locus YNL183C, strain NPR1, stronger effect = lower value 0.949 | S. cerevisiae deletion strains, locus YNL233W, strain BNI4, stronger effect = lower value 1.01 | S. cerevisiae deletion strains, locus YNL250W, strain rad50, stronger effect = lower value 1 | S. cerevisiae deletion strains, locus YNL271C, strain bni1, stronger effect = lower value 1.02 | S. cerevisiae deletion strains, locus YNL298W, strain CLA4, stronger effect = lower value 1.02 | S. cerevisiae deletion strains, locus YNL307C, strain MCK1, stronger effect = lower value 1.01 | S. cerevisiae deletion strains, locus YNL322C, strain KRE1, stronger effect = lower value 1.01 | S. cerevisiae deletion strains, locus YNR052C, strain pop2, stronger effect = lower value 1.01 | S. cerevisiae deletion strains, locus YOL006C, strain TOP1, stronger effect = lower value 1.05 | S. cerevisiae deletion strains, locus YOL012C, strain htz1 1.07 | S. cerevisiae deletion strains, locus YOL147C, strain pex11, stronger effect = lower value 1.01 | S. cerevisiae deletion strains, locus YOR061W, strain CKA2, stronger effect = lower value 1.01 | S. cerevisiae deletion strains, locus YOR069W, strain VPS5, stronger effect = lower value 1.01 | S. cerevisiae deletion strains, locus YOR136W, strain idh2, stronger effect = lower value 1.01 | S. cerevisiae deletion strains, locus YOR144C, strain elg1, stronger effect = lower value 0.998 | S. cerevisiae deletion strains, locus YOR184W, strain ser1, stronger effect = lower value 1.02 | S. cerevisiae deletion strains, locus YOR231W, strain MKK1, stronger effect = lower value 0.993 | S. cerevisiae deletion strains, locus YOR316C, strain cot1, stronger effect = lower value 1.01 | S. cerevisiae deletion strains, locus YPL055C, strain LGE1, stronger effect = lower value 1.06 | S. cerevisiae deletion strains, locus YPL241C, strain CIN2, stronger effect = lower value 1.01 | S. cerevisiae deletion strains, locus YPL256C, strain CLN2, stronger effect = lower value 0.989 | S. cerevisiae deletion strains, locus YPR119W, strain clb2, stronger effect = lower value 1.01 | S. cerevisiae deletion strains, locus YPR141C, strain kar3, stronger effect = lower value 1.01 | S. cerevisiae deletion strains, locus YPR163C, strain tif3, stronger effect = lower value 1.02 | S. cerevisiae deletion strains, locus YPR167C, strain met16, stronger effect = lower value 1.01 | S. cerevisiae deletion strains, strain wtn01, stronger effect = lower value 1.04 | S. cerevisiae strains, strain wild type, stronger effect = lower value 1.02
